# Screens from PubChem BioAssay.
# Gal4-VP16 FLuc – inhibits Gal4-VP16 luciferase reporter, ROR gamma counter-screen. AID 2546. Potency, µM (series often up to 53.6 µM), for the others: top-dose activity, negative = inhibition, actives largely listed as inhibitors. Drosophila S2 Gal4-VP16 UAS-luciferase, luminescence, 20 h. 3.5% of 310,000 active;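 further: Gal4-VP16 expression switched on by copper sulfate through the metallothionein promoter; nearly all actives have a fitted effect of over 50% in size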
# DT40 TDP1 no CPT – qHTS for Inhibitors of human tyrosyl-DNA phosphodiesterase 1 (TDP1): qHTS in cells in absence of CPT; DT40 Tdp1-/- hTDP1 cells, no CPT, ATP luminescence, 48 h; Potency, µM (doses to about 46.2 µM), for inactives: top-dose activity change, negative = growth inhibition, most hits filed as inhibitors; 15% of 420,000 active; AID 686978, 2013; further: nearly all actives have a fitted effect of over 55% in size
#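 Chicken DT40 Tdp1-/- cells stably complemented with human TDP1 were seeded at 400 cells/well with DMSO in place of 20 nM camptothecin. After compound pinning, cells grew at least 48 hr at 37 °C; viability read by CellTiter-Glo luminescence.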
# ELG1 repair inh – blocks ELG1-dependent DNA repair in HEK293T cells; HEK293T ELG1-luciferase reporter, luminescence, 16 h; DNA damage induced by 5-fluorouridine; Potency, µM (highest dose often 46.1 µM), without a hit: top-dose activity change, negative = inhibition, usual class: inhibitors; 2.3% of 330,000 active; AID 504467; further: nearly all actives have a fitted effect of over 55% in size
#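 DMSO vehicle served as the neutral condition. Each well held 2,000 cells given 5-fluorouridine plus compound; after 16 hr at 37 °C/5% CO2, ONE-Glo was added and luciferase measured 30 min later.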
# ALOX12 inh – ALOX12 (human) lipoxygenase inhibition | P18054 | purified 12hLO, xylenol orange hydroperoxide absorbance | Potency, µM (series often up to 108 µM), inactives show at the top dose activity change, negative = inhibition, actives largely listed as inhibitors | 1.1% of 580,000 active
#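 Hydroperoxide product was detected by ferrous iron/xylenol orange as the 573 to 405 nm absorbance ratio. Arachidonic acid at 40 uM (final) was turned over for 30 min at room temperature by 150 nM human 12hLO, pH 7.0 Hepes buffer, after 15 min compound preincubation.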
# RORgamma inh – inhibitors of mouse ROR gamma transcriptional activity; Potency, µM (doses to about 53.6 µM), inactives show at the top dose activity change, negative = inhibition, actives largely listed as inhibitors; 5.4% of 310,000 active; Drosophila S2 Gal4-RORgamma UAS-luciferase reporter, 20 h; AID 2551; further: nearly all actives have a fitted effect of over 60% in size
# Target sequence (P51450 whole entry, looked up, the tested form may be a part): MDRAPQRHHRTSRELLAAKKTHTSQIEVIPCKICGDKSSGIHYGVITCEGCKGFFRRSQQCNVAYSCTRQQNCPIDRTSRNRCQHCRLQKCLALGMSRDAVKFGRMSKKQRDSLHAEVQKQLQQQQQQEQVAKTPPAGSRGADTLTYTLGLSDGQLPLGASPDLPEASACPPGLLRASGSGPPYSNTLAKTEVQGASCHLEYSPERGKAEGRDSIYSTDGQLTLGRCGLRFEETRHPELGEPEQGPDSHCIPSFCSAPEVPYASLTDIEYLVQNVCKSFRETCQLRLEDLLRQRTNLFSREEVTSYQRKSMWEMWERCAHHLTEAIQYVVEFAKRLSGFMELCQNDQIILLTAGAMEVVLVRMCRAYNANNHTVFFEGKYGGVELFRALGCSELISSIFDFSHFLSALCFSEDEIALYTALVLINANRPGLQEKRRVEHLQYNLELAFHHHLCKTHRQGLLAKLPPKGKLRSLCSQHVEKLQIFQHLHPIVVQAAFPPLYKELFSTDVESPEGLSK
#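 Read-out: Photinus luciferase luminescence; inhibitors lower reporter signal. Insect Schneider cells with Gal4-ROR gamma fusion under metallothionein promoter, UAS reporter; 700 uM final copper sulfate induction, 20 hr, ambient temperature.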
# DT40 TDP1 CPT – growth inhibition of DT40 Tdp1-/-;hTDP1 cells with camptothecin (screen for TDP1 inhibitors). chicken DT40 Tdp1-/-;hTDP1 cells + 20 nM CPT, ATP luminescence, 48 h. Potency, µM (titrated, usually from 46.2 µM), for the others: top-dose activity change, negative = growth inhibition, usual class: inhibitors. 12% of 420,000 active; further: nearly all actives have a fitted effect of over 55% in size
#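 Cell growth measured by CellTiter-Glo luminescence after a minimum 48 h, 37 C compound exposure with 20 nM CPT in Tdp1-knockout DT40 cells stably expressing hTDP1, seeded 400/well; qHTS titration format.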
# * hit, by the source's call; u = inconclusive; x = no result shown; [ ] = another dose, or the depositor's remark. Compounds with a hit are over-represented: about 15% of the library has one in this group of screens. The call rests on the fitted dose curve; in most records, active means well fitted curve in the direction sought with a large enough effect; inconclusive means small, poorly fitted or top-dose-only effect, or another doubt; inactive means no such curve, though single readings can be large; an effect the other way counts as inactive or inconclusive. On the % scale 0 is the no-effect control and ±100 the full control effect; potency means the concentration at half of the fitted maximal effect.
SMILES,Gal4-VP16 FLuc,DT40 TDP1 no CPT,ELG1 repair inh,ALOX12 inh,RORgamma inh,DT40 TDP1 CPT
CCCCCCCCCC(=O)NNC(=O)c1c(O)c2ccccc2n(CC)c1=O,0%,8.2µM*,-10%,4%,-11%,u
COc1ccc(-c2noc(CC3CCN(C(=O)C4CCN(C(=O)c5ccccc5)CC4)CC3)n2)cc1,x,x,x,37%,x,x
COc1ccc(-c2ccnc3ncnn23)c(F)c1,x,x,x,4%,x,x
CC(OC(=O)c1cc(=O)[nH]c2ccccc12)C(=O)N1CCCCCC1 (configuration not stated),x,x,x,-7%,x,x
CCOC(=O)c1cn(-c2c(Cl)cccc2Cl)c2cc(Cl)c([N+](=O)[O-])cc2c1=O,2%,16µM*,u,-14%,u,u
C=CC[n+]1c(-c2ccc(Cl)cc2Cl)csc1Nc1ccc(NC(C)=O)cc1,-7%,21µM*,6%,u,u,u
Cc1cc(-c2ccccc2)nc(SCc2ccc(C(=O)O)o2)n1,x,-16%,14%,-14%,8%[0.365 µM],u
CC(=O)NC1(C(F)(F)F)C(=O)Nc2c1c(=O)[nH]c(=O)n2Cc1ccccc1 (configuration not stated),x,x,x,-8%,x,x
Cn1c(=O)[nH]c(=O)c2c1nc(N1CCNCC1)n2CCCc1ccccc1,x,x,x,1%,x,x
Cc1ccc(Cn2nnc3c(=O)[nH]c(C4CCN(S(=O)(=O)Cc5ccccc5)CC4)nc32)cc1,u,u,15µM*,u,u,u
Nc1nc2ncc(=O)[nH]c2c(=O)[nH]1,-2%,15µM*,x,x,-4%,-1%
CCc1ccc(CNC(=O)c2ccc3c(c2)NC(=O)C(N2CCOCC2)S3)cc1 (configuration not stated),-7%,-57%,u,-14%,30%,23µM*
O=C(COC(=O)c1ccc(Br)o1)Nc1cccc(S(=O)(=O)N2CCOCC2)c1,x,-24%,-1%,-11%,x,-29%
Cc1c(C(=O)N2CCC(C)CC2)sc2ncnc(N3CCN(c4ccccc4)CC3)c12,-1%,-29%,19%,0%,29%,-5%
CCOc1ccc(S(=O)(=O)c2cn(Cc3cc(C)ccc3C)c3ccc(OCC)cc3c2=O)cc1,x,u,x,3%,x,u
Cc1cccc(-c2nc3ccccc3c(=O)n2NC(=S)N(C)C)c1,-6%,8.2µM*,9%,u,-4%,9.2µM*
O=S(=O)(c1ccccc1)N1CCC(Oc2ccc(-n3cnnn3)cc2)CC1,-18%,u,3%,40%,40%,u
Cc1ccc(/C=C2/CNC/C(=C/c3ccc(C)cc3)C2=O)cc1,x,13µM*,x,-20%,x,7.3µM*
O=C(Nc1ccccc1)N1CCC2(CC1)Oc1ccccc1C(=O)N2Cc1ccccc1F,x,x,x,-10%,x,x
CCn1c(N2CCN(C(=O)C34CC5CC(CC(C5)C3)C4)CC2)nc2ccccc21,2%[0.365 µM],26µM*,u,x,13%,29µM*
S=c1[nH]nc(CNc2ccc(Cl)cc2)n1Cc1ccccc1,-17%,2%,-1%,-17%,3.5µM*,4%
CCOc1ccc(C2NC(=O)N(CC3CC3)C3=C2C(=O)OC3)cc1 (configuration not stated),x,x,x,27%,x,x
Cc1ccc(Nc2c(-c3ccco3)nc3nc(C)cc(C)n23)cc1,u,u,5%,u,24%,u
Cc1ncsc1CN1CCCN(S(=O)(=O)c2ccccc2)CCC(=O)NCC1,x,x,x,73%,x,x
CCCCCc1c(-c2ccc(Br)cc2)ncn1CCc1ccccc1OC,x,4.6µM*,x,-102%,x,6.5µM*
SMILES,Gal4-VP16 FLuc,DT40 TDP1 no CPT,ELG1 repair inh,ALOX12 inh,RORgamma inh,DT40 TDP1 CPT
CSc1ccccc1C(=O)Nc1ccc(F)cc1,x,x,x,-7%,x,x
Cc1cc(N2CCN(C)CC2)ccc1NC(=O)c1ccc(-c2ccc(Cl)cc2)o1,x,u,-4%,-23%,x,u
O=C(OCC(=O)N1CCN(C(=O)c2ccco2)CC1)c1cc(-c2ccc(F)cc2)nc2ccccc12,16%,-16%,23µM*,-13%,25%,-17%
c1cncc(-c2nnc(-c3cccnc3)nn2)c1,u,5.2µM*,u,u,-42%[10 µM],2.9µM*
COc1ccccc1-c1cn[nH]c(=S)n1,u,-29%,-4%,u,8.9µM*,-20%
O=c1oc2ccc(Cl)cc2cc1-c1nnc(Nc2cccc(C(F)(F)F)c2)s1,1%,2.6µM*,1%,-5%,-9%,u
O=C(NNC1=NS(=O)(=O)c2ccccc21)c1ccccc1Cl,-15%,u,u,-2%,-19%,6%
COc1cccc(O)c1CN1CCC(C(=O)Nc2ccc(-c3cccc(C)c3)cc2)CC1,14µM*,16µM*,u,u,10µM*,u
CCOc1ccc(NC(=O)N2CC(C(=O)N(C)C)C3(CCOCC3)C2)cc1 (configuration not stated),x,x,x,47%,x,x
O=C(c1ccc(-c2cccc([N+](=O)[O-])c2)o1)N1CCN(c2ccc([N+](=O)[O-])cc2)CC1,x,4.1µM*,12%,-27%,x,6.5µM*
